MITF TRPM1 inh – reduces MITF-dependent TRPM1 promoter luciferase signal | SK-MEL-5 TRPM1 promoter luciferase, 24 h | inhibition, % at 12.5 µM | hit rate 0.83% among 330,000;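 active = mean inhibition across replicates of 60% or more, whatever share of single replicates reaches that level; inconclusive = some that reach 60%, reason not given; inactive = mean inhibition across replicates below 60%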
KKLEB tox – counter-screen for CF NF-kB inhibitors: cytotoxicity; KKLEB CF airway cells viability, ATPlite luminescence, overnight; active compounds read low; cells stimulated with P. aeruginosa culture filtrate; activity change (cytotoxicity), % at 5 µM; hit rate 0.36% among 360,000; AID 602141;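 active = corrected activity change at or below -50% at 5 µM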
Shn3 inh set2 – Schnurri-3 reporter inhibition in Clone20 osteoblasts; hit rate 0.52% among 360,000; Clone20 osteoblast Shn3 3'UTR firefly luciferase, 24 h; inhibition, % at 12.5 µM;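 active = mean inhibition of at least 75% with every replicate also reaching 75%; inconclusive = mean inhibition at least 75% but some replicate below; inactive = mean inhibition below 75%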;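 also: 0% = median of neutral control wells and 100% = pilot-screen positive control compound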
Peg3 promoter – Peg3 promoter activity inhibition. HeLa PEG-Prom luciferase reporter, luminescence, overnight. inhibition, % at 20 µM. hit rate 1.7% among 360,000. AID 588405;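 active = inhibition of at least 50% at 20 µM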
EBV LMP1 NFkB – Epstein-Barr LMP1 NF-kappaB reporter inhibition; LMP1-induced NF-kappaB luciferase reporter cells, luminescence; inhibition, % at 12.5 µM; hit rate 0.69% among 350,000; AID 504558; in the data active = inhibition above about 41%; inconclusive = no clear call, values can overlap the other calls;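 also: 0% = neutral control wells and 100% = reference inhibitor control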
CF NFkB block – inhibitors of cystic fibrosis induced NF-kB; KKLEB NF-kB-GFP reporter, PAF-induced, GFP fluorescence overnight; inhibition, % at 5 µM; hit rate 0.86% among 360,000;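 active = at least 50% inhibition at 5 µM, scaled per plate between neutral and stimulator controls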;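 also: PAF is a Pseudomonas aeruginosa culture filtrate used as stimulus; plate controls were PAF-stimulated DMSO wells for no effect and unstimulated DMSO wells for full effect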
* hit, by the source's call; u = inconclusive; x = no result shown; ! = a repeat was not active. Only some compounds are listed: those with a hit (about 2.9% of all), similar ones and a draw of the others.

SMILES	MITF TRPM1 inh	KKLEB tox	Shn3 inh set2	Peg3 promoter	EBV LMP1 NFkB	CF NFkB block
COc1ccc2c(-c3cc4ccc(OCc5ccc(F)cc5)cc4oc3=O)cc(=O)oc2c1	32	-25	27	76*	-3	15
COc1ccc(CN(C)C[C@@H]2OCCCC[C@H](C)Oc3ccc(NC(=O)Nc4ccc(F)cc4)cc3C(=O)N([C@H](C)CO)C[C@H]2C)cc1	x	-10	4	74*	6	-2
COc1ccccc1OCCN1CSC(=S)N(C)C1	69*	-18	-28	100*	14	16
CC(O)C1CCC2C3CCC4CC(O)CCC4(C)C3C(=O)CC12C (stereo not drawn)	0	-1	-17	-6	-7	20
CCCCn1c(CN(C)Cc2ccccc2)nc2c1c(=O)n(C)c(=O)n2C	19	-10	87*	16	12	-3
COc1ccc(CCNC(=O)c2ccc(OCc3c(C)noc3C)c(OC)c2)cc1	-6	4	-4	6	10	-50
CN([C@@H](C(=O)OC(C)(C)C)c1ccccc1)S(=O)(=O)c1cccc(S(=O)(=O)N(C)[C@@H](C(=O)OC(C)(C)C)c2ccccc2)c1	8	4	47	15	-5	3
O=C(Nc1ccccc1NC(=O)c1c(F)c(F)c(F)c(F)c1F)c1c(F)c(F)c(F)c(F)c1F	13	-4	18	68*	6	10
CC(=O)Nc1ccc(CN(C)c2c(C)nc3ccc(C(=O)N(C)Cc4ccccc4)cn23)cc1	x	2	-1	11	x	-1
O=C(NCc1ccccc1)c1cc(C2CCCN(C(=O)CCCc3ccccc3)C2)on1 (stereo not drawn)	x	-8	1	13	x	30
O=C(NCc1ccccc1F)C1CC(=O)N(c2ccc3c(c2)OCCO3)C1 (stereo not drawn)	-2	12	2	-13	0	-6
COCCN1Cc2cccc(C(=O)N3CCN(c4cc(C)ccc4C)CC3)c2C1=O	6	7	18	0	78*	-8
O=C(Nc1c(-c2ccc3c(c2)OCO3)[nH][nH]c1=O)c1cnccn1	x	6	-5	6	x	-4
CCc1ccc(CNC(=O)C2CCCN(c3nnc(C)c4c(C)n(-c5ccccc5)nc34)C2)cc1 (stereo not drawn)	66*	-12	42	-41	17	4
C[C@H](CO)N1C[C@H](C)[C@@H](CN(C)C)Oc2c(NC(=O)Cc3ccccc3)cccc2C1=O	-5	-3	-1	7	44*	8
C[C@@H]1COC(=O)[C@H](NC(=O)OCC2c3ccccc3-c3ccccc32)C/C=C\C[C@@H](CC(=O)N(CCO)Cc2ccccc2)C(=O)N1	1	9	26	-21	-6	-8
COc1ccc(-c2c[n+](CC(=O)OC3CC(C)CCC3C(C)C)c3n2CCC3)cc1 (stereo not drawn)	86*	-7	82	28	4	23
CN(C)c1ccc(NC2=C(Cl)C(=O)c3ccccc3C2=O)cc1	102*	-82*	98*	100*	20	80*
O=C(Nc1cccc(-c2cn3ccccc3n2)c1)c1cc2ccccc2oc1=O	49	-7	-27	73*	-97	4
COc1ccc(C(=O)N/N=C\c2coc3ccc(Cl)cc3c2=O)cc1	10	-11	-4	-2	3	44
Nc1ccc(CSc2ccc(Cl)cc2)c(Cl)c1	-124	-5	-148	-335	-48	6
C[C@H](O)[C@@H]1CN2CCc3c([nH]c4ccc(-c5ccc6c(c5)OCO6)cc34)[C@@H]2C[C@@H]1N(C)C(=O)Nc1cc(Cl)cc(Cl)c1	x	-5	52	67*	1	35
O=C1C(Nc2ccccc2)=C/C(=N/S(=O)(=O)c2cccs2)c2ccccc21	95*	-91*	97*	105*	87*	100*
CCCCCN=Cc1c(C)[nH]n(-c2nc3ccccc3s2)c1=O	20	-7	-5	39	51*	-2
COc1cccc(-n2nnnc2S(C)(=O)=O)c1	78*	-32	97*	103*	90*	94*
SMILES	MITF TRPM1 inh	KKLEB tox	Shn3 inh set2	Peg3 promoter	EBV LMP1 NFkB	CF NFkB block
NC(=O)c1cccc(-c2ccnc3c2CC(C(=O)Nc2cccc(Oc4ccccc4)c2)O3)c1 (stereo not drawn)	x	-25	3	22	x	1
COc1ccc(/C=N/Nc2cc(C)nc3ccccc23)cc1	78*	0	11	103*	-1	-100
CC(=O)N(c1ccccc1C)C1CCCC1	-13	8	-26	19	-2	-13
COc1cccc(-c2cnc3c(NC(C)=O)cc(-c4cccc(C(=O)NCCN(C)C)c4)cn23)c1	x	8	51	41	x	-34
Cc1cccc(CS(=O)(=O)c2ncc(Cl)c(C(=O)Nc3nnc(C(C)C)s3)n2)c1	76*	-87*	95*	106*	56*	92*
CC(C)CCNC(=S)Nc1ccc2nc3n(c(=O)c2c1)CCCCC3	-16	-1	-12	-26	63*	8
Cn1cc(C(=O)N/N=C/c2ccc3c(c2)OCO3)c2ccccc21	-4	-6	x	-64	-8	6
Cc1cc(OCC(=O)Nc2ccccn2)c2c(C)cc(=O)oc2c1	-12	2	-6	-40	49*	-38
CCCCC(c1nnnn1CCOC)N1CCN(CC)CC1 (stereo not drawn)	5	-8	16	5	1	-1
O=C(Nc1nc(-c2ccccn2)cs1)c1ccco1	6	15	35	-54	10	-18
CC(=NNC(=S)Nc1ccccc1)c1ccccn1	x	-7	80	12	72*	31
COc1ccc(C(=O)O/N=C(\N)c2ccccc2)cc1	-44	5	-3	31	6	-8
Cc1cc(C)c2cc(C#N)c(N3CCCN(C(=S)NCCCN(C)C)CC3)nc2c1	88*	4	12	104*	-21	4
Cc1ccc(NC(=O)c2cccc(S(=O)(=O)N3CCc4ccccc4C3)c2)nc1	23	1	2	34	-5	7
NCCCS(=O)(=O)O	-2	-2	-19	-6	54*!	7
CC(=O)OCC(=O)[C@@]1(O)CC[C@H]2[C@@H]3CCC4=CC(=O)C=C[C@]4(C)[C@@]3(F)[C@@H](O)C[C@@]21C	-10	-16	8	4	13	65*
Cc1nnc(N2CCCC(C(=O)NCc3ccccc3F)C2)c2nn(-c3ccccc3)c(C)c12 (stereo not drawn)	32	1	16	15	10	-16
Cc1oc(-c2ccc(Cl)cc2)nc1CN1CCC(C(=O)NCCCN2CCOCC2)CC1	4	-7	0	-7	-12	15
O=C(CCN1C(=O)C2C3C=CC(C3)C2C1=O)N1CCN(c2ccccc2Cl)CC1 (stereo not drawn)	-10	3	18	0	85*	-6
CC1CC2C3CCC4=CC(=O)CCC4(C)C3CCC2(C)C1(O)C(=O)CO (stereo not drawn)	11	3	6	-20	6	53*
COc1ccc(S(=O)(=O)N2CCOCC2)cc1NC(=O)COC(=O)CC1CC2CCC1C2 (stereo not drawn)	13	0	87*	-2	-9	0

Screens (PubChem BioAssay)
